# Data as given in the supplement of paper PMC8728848.
# Many of the other results were omitted from the sample, so the strongest signals are more common in it than they were.
# B1: GH98CBM51-1 (Streptococcus pneumoniae) (protein)
# chain: MTYLSDMDWSSATHGDIDKTKTVQKDAPFTTGNKGEHTKISLLTSDDKVKYFDKGIGTVADSPSVISYDISGQGFEKFETYIGIDQSANSSRSDHAVVDRIEIEIDGKVVYSSSVTNPEGFRYNTQAQFISVTIPQNAKKISLKSFAGEHTWGDEVVFADAKLIKTVST
# Tests used:
# Assay in all cases: glycan array binding signal (z-score within array); higher = stronger binding
# Details in all cases: glycan notation: IUPAC condensed, linker removed
# [1] = target: Fuc(a1-2)Gal(b1-3)GalNAc(b1-3)Gal
# Outline: (§1)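 Columns mapping to the same glycan were averaged after glycan names were converted to IUPAC-condensed notation. The data come from 3228 arrays in the Consortium for Functional Glycomics database, limited to those with an available protein sequence. Binding is reported as a within-array Z-score averaged across arrays of one protein sequence and across linkers.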
# [2] = target: Fuc(a1-2)Gal(b1-3)[Fuc(a1-4)]GlcNAc(b1-3)[Gal(b1-4)GlcNAc(b1-6)]Gal(b1-4)Glc
# Outline: as §1
# Fuc(a1-2)Gal(b1-4)GlcNAc = target: Fuc(a1-2)Gal(b1-4)GlcNAc
# Outline: as §1
# [3] = target: Fuc(a1-2)Gal(b1-4)GlcNAc(b1-3)GalNAc
# Outline: as §1
# [4] = target: Fuc(a1-2)Gal(b1-4)GlcNAc6S
# Outline: as §1
# Fuc(a1-2)Gal6S(b1-4)Glc = target: Fuc(a1-2)Gal6S(b1-4)Glc
# Outline: as §1
# Fuc(a1-2)[Gal(a1-3)]Gal = target: Fuc(a1-2)[Gal(a1-3)]Gal
# Outline: as §1
# [5] = target: Fuc(a1-2)[Gal(a1-3)]Gal(b1-4)GlcNAc
# Outline: as §1
# [6] = target: Fuc(a1-2)[Gal(a1-3)]Gal(b1-4)GlcNAc(b1-2)Man(a1-3)[Fuc(a1-2)[Gal(a1-3)]Gal(b1-4)GlcNAc(b1-2)Man(a1-6)]Man(b1-4)GlcNAc(b1-4)GlcNAc
# Outline: as §1
# [7] = target: Fuc(a1-2)[GalNAc(a1-3)]Gal(b1-3)GlcNAc(b1-2)Man(a1-3)[Fuc(a1-2)[GalNAc(a1-3)]Gal(b1-3)GlcNAc(b1-2)Man(a1-6)]Man(b1-4)GlcNAc(b1-4)GlcNAc
# Outline: as §1
# [8] = target: Fuc(a1-2)[GalNAc(a1-3)]Gal(b1-4)GlcNAc
# Outline: as §1
# [9] = target: Fuc(a1-2)[GalNAc(a1-3)]Gal(b1-4)GlcNAc(b1-2)Man(a1-3)[Fuc(a1-2)[GalNAc(a1-3)]Gal(b1-4)GlcNAc(b1-2)Man(a1-6)]Man(b1-4)GlcNAc(b1-4)GlcNAc
# Outline: as §1
# [10] = target: Fuc(a1-2)[GalNAc(a1-3)]Gal(b1-4)GlcNAc(b1-3)Gal(b1-4)GlcNAc
# Outline: as §1
# [11] = target: Fuc(a1-2)[GalNAc(a1-3)]Gal(b1-4)GlcNAc(b1-3)Gal(b1-4)GlcNAc(b1-3)Gal(b1-4)GlcNAc
# Outline: as §1
# [12] = target: Fuc(a1-3)[Gal(b1-4)]GlcNAc
# Outline: as §1
# Fuc(b1-3)GlcNAc = target: Fuc(b1-3)GlcNAc
# Outline: as §1
# [13] = target: Gal(a1-3)Gal(b1-3)GlcNAc(b1-2)Man(a1-3)[Gal(a1-3)Gal(b1-3)GlcNAc(b1-2)Man(a1-6)]Man(b1-4)GlcNAc(b1-4)GlcNAc
# Outline: as §1
# [14] = target: Gal(a1-3)Gal(b1-4)GlcNAc(b1-3)GalNAc
# Outline: as §1
# [15] = target: Gal(a1-3)Gal(b1-4)[Fuc(a1-3)]GlcNAc
# Outline: as §1
# Gal(a1-6)Glc = target: Gal(a1-6)Glc
# Outline: as §1
# Gal(b1-3)Gal = target: Gal(b1-3)Gal
# Outline: as §1
# [16] = target: Gal(b1-3)GalNAc(b1-3)Gal(a1-4)Gal(b1-4)Glc
# Outline: as §1
# Gal(b1-3)GlcNAc = target: Gal(b1-3)GlcNAc
# Outline: as §1
# [17] = target: Gal(b1-4)GlcNAc(a1-6)Gal(b1-4)GlcNAc
# Outline: as §1
# [18] = target: GlcNAc(a1-3)Gal(b1-4)GlcNAc
# Outline: as §1
# [19] = target: GlcNAc(a1-4)Gal(b1-3)GlcNAc
# Outline: as §1
# [20] = target: GlcNAc(b1-4)GlcNAc(b1-4)GlcNAc(b1-4)GlcNAc(b1-4)GlcNAc(b1-4)GlcNAc
# Outline: as §1
# Kdn(a2-3)Gal(b1-4)Glc = target: Kdn(a2-3)Gal(b1-4)Glc
# Outline: as §1
# [21] = target: Neu5Ac(a2-3)Gal(b1-3)GlcNAc6S
# Outline: as §1
# [22] = target: Neu5Ac(a2-3)Gal(b1-3)[Fuc(a1-4)]GlcNAc(b1-3)Gal(b1-3)[Fuc(a1-4)]GlcNAc
# Outline: as §1
binder,measurement,setting,value
B1,glycan array binding signal (z-score),[1],-0.187
same,glycan array binding signal (z-score),[2],-0.19
same,glycan array binding signal (z-score),Fuc(a1-2)Gal(b1-4)GlcNAc,-0.191
same,glycan array binding signal (z-score),[3],-0.194
same,glycan array binding signal (z-score),[4],-0.194
same,glycan array binding signal (z-score),Fuc(a1-2)Gal6S(b1-4)Glc,-0.185
same,glycan array binding signal (z-score),Fuc(a1-2)[Gal(a1-3)]Gal,5.96
same,glycan array binding signal (z-score),[5],5.12
same,glycan array binding signal (z-score),[6],8.05
same,glycan array binding signal (z-score),[7],-0.122
same,glycan array binding signal (z-score),[8],5.07
same,glycan array binding signal (z-score),[9],5.04
same,glycan array binding signal (z-score),[10],5.55
same,glycan array binding signal (z-score),[11],4.91
same,glycan array binding signal (z-score),[12],-0.192
same,glycan array binding signal (z-score),Fuc(b1-3)GlcNAc,-0.193
same,glycan array binding signal (z-score),[13],-0.171
same,glycan array binding signal (z-score),[14],-0.191
same,glycan array binding signal (z-score),[15],-0.186
same,glycan array binding signal (z-score),Gal(a1-6)Glc,-0.186
same,glycan array binding signal (z-score),Gal(b1-3)Gal,-0.181
same,glycan array binding signal (z-score),[16],-0.191
same,glycan array binding signal (z-score),Gal(b1-3)GlcNAc,-0.188
same,glycan array binding signal (z-score),[17],-0.186
same,glycan array binding signal (z-score),[18],-0.193
same,glycan array binding signal (z-score),[19],-0.189
same,glycan array binding signal (z-score),[20],-0.195
same,glycan array binding signal (z-score),Kdn(a2-3)Gal(b1-4)Glc,-0.191
same,glycan array binding signal (z-score),[21],-0.196
same,glycan array binding signal (z-score),[22],-0.184
